Test results reported in PubChem BioAssay (EPA / NIEHS).
Activity calls are given as the source filed them. How the source made its calls: active means hit-call score of the fitted dose curve at least 0.9, where 1 is the maximum; inactive means score below 0.9.

Each compound was assayed on Apoptosis regulator Bcl-2 (Homo sapiens) (UniProt P10415) (assay: LTEA_HepaRG_BCL2: Life Technologies and Expression Analysis (LTEA) Assay for Bcl-2 gene using HepaRG (AID 2283475;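 further: BCL2 transcript by TaqMan qRT-PCR normalised to ACTB GAPDH and POLR2A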)). Settings: mRNA level, 48 h; actives raise or lower the signal.
Protocol: LTEA_HepaRG is a cell based, multiplexed-readout assay that uses HepaRG, a human liver cell line, with measurements taken at 48 hours after chemical dosing on a 96-well plate.LTEA_HepaRG_BCL2 is one of 102 assay component(s) measured in the LTEA HepaRG cell culture assay. It is a marker of Cell proliferation, survival, death.Data from the assay component LTEA_HepaRG_BCL2 was analyzed into 1 endpoint. This assay endpoint, LTEA_HepaRG_BCL2, was analyzed with bidirectional fitting relative to DMSO as the negative control and baseline of activity. Using a type of inducible reporter, measures of mRNA induction for gain or loss-of-signal activity can be used to understand regulation of transcription factor activity. To generalize the intended target to other relatable targets, this assay endpoint is annotated to the cell cycle intended target family, where the subfamily is Cell proliferation, survival, death.
A total of 1060 chemcials from the ToxCast library were tested in eight-point concentration-response experiments. Cell culture and cytotoxicity assays were conducted at Thermo Fisher Scientific's Custom Services facility (Madison, WI). A single lot of human HepaRG cells (Thermo Fisher Scientific, Frederick, MD) was used for the cell culture experiments. 96-well format collagen type I coated plates of human HepaRG cells were prepared using established methods. Briefly, cryopreserved HepaRG cells were thawed, plated at a density of approximately 100,000 cells/well in HepaRG Thaw, Plate, and General Purpose media (HPRG770, Thermo Fisher Scientific), and incubated for 48 hours. 0.5% DMSO was selected as vehicle control to balance the requisite need of DMSO in HepaRG cultures to maintain differentiation (for example, baseline metabolism, proportions of hepatocytes vs. cholangiocytes), while enabling further hepatic receptor pathway activation (for example, PXR and CAR) in response to chemical exposure. 48 hours after plating, the culture medium was replaced with HepaRG Serum-Free Incudtion Media. Cells were exposed to each test chemical in duplicate and maintained in CO2 incubators for another 48 hours. Chemical plates were thawed to room temperature and 200x concentrations of treatment groups were prepared. 8-point conentration-reponse curves were made with the highest exposure at 100 uM, followed by half-log dilutions, all in 0.5% DMSO. Each test plate contained variouse controls, induction positive controls (1mM phenobarbital), cytotoxicity positive controls ([…] aflatoxin B1), vehicle controls (0.5% DMSO), and total lysis controls (0.5% DMSO). Cell morphology images were taken using an Essen IncuCyte FLR automated microscope, with six 96-well plates imaged in about 24 minutes. Images were captured and exported and JPEG files. Spent culture media was transfered to black-well plates for the LDH assay, and remaining media was sorted at -80 C for later use. Cells were treated with RLT buffer and frozen until shipped for gene expression analysis. Total RNA was isolated from the cell suspension in 75 uL of Buffer RLT (Qiagen, Germantown, MD 20874) by Quintiles/Expression Analysis (Durham, NC) using a custom isolation procedure. Total RNA from each plate well was transferred to a preamplification plate. Fluidigm's 96.96 Dynamic ArrayTM (Fluidigm, Amsterdam, the Netherlands) technology was used for gene expression analyses by quantitative reverse transcription polymerase chain reaction (qRT-PCR, performed by Quintiles/Expression Analysis, Durham, NC)89. Standard TaqManTM Assays (Applied Biosystems/ThermoFisher Scientific, Foster City, CA) were used to assess the expression of 93 genes selected based on their selectivity and sensitivity to important hepatic receptors known to be modulated by environmental chemicals; importance in human hepatocyte functionality; and hepatotoxicity. […]

Chain of Apoptosis regulator Bcl-2 (Homo sapiens) (P10415 whole entry, looked up): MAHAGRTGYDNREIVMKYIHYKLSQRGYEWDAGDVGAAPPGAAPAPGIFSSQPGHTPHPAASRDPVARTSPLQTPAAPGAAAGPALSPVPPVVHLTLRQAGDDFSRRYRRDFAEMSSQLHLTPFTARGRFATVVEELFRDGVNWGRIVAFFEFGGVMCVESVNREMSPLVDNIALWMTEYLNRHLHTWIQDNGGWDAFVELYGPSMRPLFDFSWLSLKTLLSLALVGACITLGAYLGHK

SMILES | AC50 | outcome
CCOc1cccc(-n2cc(C(=O)N3CCN(c4cc(C(=O)O)c5ccccc5c4)CC3)nc2-c2ccc(C)cc2)c1 | 84.5 µM (active) | 
COc1ccc(/C=C/S(=O)(=O)NC(=O)c2ccc(C)cc2Cl)cc1 |  | inactive
CC(=O)c1ccc2c(c1)[C@H](NC(=O)c1ccc(F)cc1)[C@@H](O)C(C)(C)O2 |  | inactive
C=CCCCCCCCCC(=O)O |  | inactive
COCCOc1cc2cc(C(=O)NC3CCN(C(C)C)CC3)n(CC(=O)Nc3ccc(Cl)cn3)c2cn1 |  | inactive
CC(C)=CCC/C(C)=C/CO |  | inactive
CC(C)CCO |  | inactive
CN(C)c1ccc(Cc2ccc(N(C)C)cc2)cc1 |  | inactive
CC(O)CN(CCN(CC(C)O)CC(C)O)CC(C)O (stereo not given) | 12.7 µM (active) | 
CC(=O)OCCC(C)C |  | inactive
CC(C)c1cccc(C(C)C)c1N1C(=O)c2ccc(O)cc2C1=O | 86.2 µM (active) | 
CC(=O)OC[C@H]1O[C@@](COC(C)=O)(O[C@H]2O[C@H](COC(C)=O)[C@@H](OC(C)=O)[C@H](OC(C)=O)[C@H]2OC(C)=O)[C@@H](OC(C)=O)[C@@H]1OC(C)=O |  | inactive
COC(=O)c1c(Cl)c(Cl)c(C(=O)OC)c(Cl)c1Cl |  | inactive
CCc1cc(SCc2sc(-c3ccc(C(F)(F)F)cc3)nc2CN2CCN(c3ccc(OC)cc3)CC2)ccc1OCC(=O)O | 8.96 µM (active) | 
CC[C@H]1CC[C@H](NCc2cc3c(cc2OC)[C@H]2C[C@H]2C(=O)N3C)[C@H](c2ccccc2)N1 |  | inactive
O=C1OC(=O)C2C3C=CC(C3)C12 (stereo not given) |  | inactive
O=C(O)c1cccc(Oc2ccccc2)c1 |  | inactive
C[C@](N)(Cc1ccc(O)c(O)c1)C(=O)O |  | inactive
O=c1n(CC2CO2)c(=O)n(CC2CO2)c(=O)n1CC1CO1 (stereo not given) |  | inactive
O=c1[nH]c2ccc(S(=O)CCN3CCC(Cc4ccc(F)cc4)CC3)cc2o1 (stereo not given) |  | inactive

SMILES | AC50 | outcome
CCCN(C1CCN(C(=O)C2CCNCC2)CC1)[C@@H]1CCc2ccc(OC)cc2C1 |  | inactive
CCOCCOCCOCCO |  | inactive
Cn1cnc([N+](=O)[O-])c1Sc1ncnc2nc[nH]c12 |  | inactive
O=C(O)c1cccc(N(Cc2cccnc2)c2ccc(OC(F)F)c(OC(F)F)c2)c1 |  | inactive
CCCC(=O)OCC |  | inactive
CC[C@H]1OC(=O)[C@H](C)[C@@H](O[C@H]2C[C@@](C)(OC)[C@@H](O)[C@H](C)O2)[C@H](C)[C@@H](O[C@@H]2O[C@H](C)C[C@H](N(C)C)[C@H]2O)[C@](C)(O)C[C@@H](C)C(=O)[C@H](C)[C@@H](O)[C@]1(C)O |  | inactive
CC(C)=CCCC(C)=CC=O |  | inactive
CCCCC(CC)COC(=O)c1ccc(C(=O)OCC(CC)CCCC)cc1 (stereo not given) |  | inactive
C1N2CN3CN1CN(C2)C3 |  | inactive
C1=CCCC=CCCC=CCC1 |  | inactive
CC/C(=C\C(=N/O)C(N)=O)C(C)[N+](=O)[O-] (stereo not given) |  | inactive
On1ccccc1=S |  | inactive
CC1(C)C(=O)N(Br)C(=O)N1Br |  | inactive
Cn1c(=O)c2c(ncn2C)n(C)c1=O |  | inactive
CCOC(=O)c1ccc(C2CCC(NC[C@H](O)COc3ccc(O)c(NS(C)(=O)=O)c3)CC2)cc1 (stereo not given in full) | 2.75 µM (active) | 
CC1=CC(=O)CC(C)(C)C1 |  | inactive
Cc1ccc(S(=O)(=O)O)cc1C |  | inactive
Cc1c(-c2cccnc2)c2ccccc2n1CCCCC(=O)O |  | inactive
COc1ccc(-n2nc(C(F)F)cc2-c2ccc(S(C)=O)cc2)cc1 (stereo not given) |  | inactive
O=C(O)c1cc(N=Nc2ccc(S(=O)(=O)Nc3ccccn3)cc2)ccc1O |  | inactive
